Only some compounds are listed: those with a hit (about 4.8% of all), similar ones and a draw of the others.
CSC inhib: cancer stem cell viability inhibitors, primary screen, luminescence; inhibition, % at 7.5 µM; cancer stem cell-like cells viability; 1.1% of 300,000 active; in the data active means inhibition above about 75%; inconclusive means no clear call, values can overlap the other calls; tested in HMLE shEcad cells
MPTP block: mitochondrial permeability transition pore inhibitors, primary screen, biochemical, isolated mouse mitochondria, absorbance; Ca2+ swelling absorbance, 30 min; inhibition, % at 10 µM; 1.4% of 360,000 active; AID 602449, 2012;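 active means inhibition of 50% or more, scaled per plate between neutral and stimulator controls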
Calb FLC: C. albicans growth inhibition with fluconazole, primary screen, CaCi-2 strain, Alamar Blue fluorescence; C. albicans CaCi-2 (fluconazole-resistant clinical isolate) + fluconazole, 48 h; growth inhibition, % (concentration not given with the values); 0.57% of 300,000 active; AID 1979, 2009;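 active means growth inhibition above about 58% in most replicates, limit read from the data, passing the limit was not always enough; inconclusive means exactly half the replicates above a set limit; inactive means most replicates below a set limit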;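 further: all wells also contain fluconazole at 8 µg/ml as a sub-toxic cotreatment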
Mdm2 MdmX PPI: inhibitors of human Mdm2-MdmX association, primary screen, cell-based, luminescence, split luciferase, SaOS-2, uHTS; SaOS-2 split-luciferase Mdm2/MdmX complementation; inhibition, % at 8 µM; 3% of 330,000 active;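 active means inhibition of at least 50% at 8 µM in the primary screen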
Beta apoptosis: inhibitors of cytokine-induced beta cell apoptosis, primary screen, luminescence | INS-1E cytokine-induced death, ATP luminescence, 48 h; percent of positive-control rescue, neutral wells zero | protection from apoptosis, % (test concentration not listed) | 0.8% of 300,000 active;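 active means Every replicate reaches about 75%, or at least half do and their mean reaches it too, limit read from the data; inconclusive means At least half of replicates reach the limit but their mean does not; inactive means Under half of replicates reach the limit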;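 further: higher means more ATP so stronger rescue from cytokine killing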
MPTP counter: fluorescence retest of MPTP screen hits in isolated mitochondria, single concentration | shares compounds with MPTP block | membrane potential, Rhodamine 123 fluorescence | inhibition, % at 10 µM | 78% of 5,000 active; in the data active means inhibition above about 22%
MPTP abs DR: mitochondrial permeability transition pore inhibitors, dose response, biochemical, absorbance, uHTS hits. shares compounds with MPTP block. isolated mitochondria swelling. IC50, µM. 58% of 780 active. AID 651561, 2012; in the data active means IC50 below about 20 µM
MPTP counter DR: fluorescent counter-screen in isolated mitochondria, dose response, counter-screen for MPTP inhibitor project, biochemical, fluorescence, uHTS hits. shares compounds with MPTP block. isolated mitochondria counterscreen, fluorescence read-out. IC50, µM. 49% of 780 active; in the data active means IC50 below about 80 µM
Of the large screens only hits and unclear results are named; the others gave an inactive call (follow-up assays come after a bar, where shown).

O=C(Nc1ccc2nc(-c3cccs3)[nH]c2c1)c1cccs1	none
O=C(Nc1ccc(Cl)c(Cl)c1)Nc1nnc(-c2ccncc2)s1	MPTP block 102 (no result: Calb FLC, Mdm2 MdmX PPI) | MPTP counter 87
CC(OC(=O)CC1CCCC1)C(=O)Nc1ccc(Cl)cn1 (stereo not given)	none
COC(=O)c1ccccc1NC(=S)NC(NC(=O)COc1ccccc1)C(Cl)(Cl)Cl (stereo not given)	none
CC(C)(C)C(=O)Cn1c(=N)n(Cc2ccccc2Cl)c2ccccc21	MPTP block 56 (no result: CSC inhib) | MPTP counter inactive | MPTP abs DR 11 | MPTP counter DR 55
Cc1cc(C)cc(Cn2cc(CN3CC(N4CCN(C)CC4)CS3(=O)=O)nn2)c1 (stereo not given)	none (no result: CSC inhib, Calb FLC, Mdm2 MdmX PPI, Beta apoptosis)
Cc1c(OCC(=O)OC(C)(C)C)ccc2c3c(c(=O)oc12)CCC3	MPTP block 62 | MPTP counter 56
CC1CCCCC12NC(=O)N(CC(=O)N1CCc3ccccc3C1)C2=O (stereo not given)	none (no result: CSC inhib, Calb FLC, Beta apoptosis)
COc1ccccc1NS(=O)(=O)c1ccc(NN=C2CCCC2)c([N+](=O)[O-])c1	MPTP block 60 | MPTP counter 47
CC(C)N(C(=O)CSc1ccc(S(=O)(=O)N2CCCCC2)cn1)C(C)C	none (no result: CSC inhib, Calb FLC)
Cc1ccc(-c2noc(CCC(=O)NCCCN3CCN(c4ccc(F)cc4)CC3)n2)cc1	MPTP block 93 | MPTP counter inactive | MPTP abs DR 7 | MPTP counter DR 28
Cc1ccc2nc(SCC(=O)Nc3cccnc3Cl)[nH]c2c1	none (no result: Calb FLC)
N#CC(c1ccccc1)N(CCCCl)C(=O)c1ccccc1 (stereo not given)	none
CCCCCCCCCC[n+]1cccc2c3ccccc3ccc21	MPTP block 96, Calb FLC 101 (no result: CSC inhib, Mdm2 MdmX PPI, Beta apoptosis) | MPTP counter 97
Cc1nnc(NC(=O)CSc2n[nH]c(-c3ccccc3C)n2)s1	MPTP block 96 | MPTP counter inactive | MPTP abs DR inactive | MPTP counter DR inactive
O=C(NC12CC3CC(CC(C3)C1)C2)c1ccc(Br)o1	none
CC1CCCN(c2nc3ccccc3nc2C(C#N)S(=O)(=O)c2cccs2)C1 (stereo not given)	MPTP block 93 | MPTP counter 67
COc1cccc(S(=O)(=O)Nc2ccc(C(=O)Nc3ccncc3)cc2)c1	none
S=C(NCc1ccncc1)Nc1cc(Cl)cc(Cl)c1	MPTP block 68 | MPTP counter 99
COC(=O)c1c(-c2ccc(S(C)(=O)=O)cc2)sc2cc(OC)ccc12	none (no result: Calb FLC)
CN(C)CCOC(C1CCCCC1)C1CCCCC1	MPTP block 73.5 | MPTP counter inactive | MPTP abs DR 14.7 | MPTP counter DR inactive
Cc1ccc(COn2c(-c3ccc(Cl)cc3)nc3ccc([N+](=O)[O-])cc32)cc1	MPTP block 88 (no result: Beta apoptosis) | MPTP counter 84
COCCCNC(=O)Cn1cc(/C=C(\C#N)C(=O)NC2CCCC2)c2ccccc21	none (no result: Beta apoptosis)
COc1ccc(CN(C)Cc2c(O)ccc3cc(Br)ccc23)cc1OC	MPTP block 68 | MPTP counter 50
CC[C@H](C)Cc1cn([C@@H](CCCN=C(N)N)C(=O)NCCCCCCCCCCC(=O)N2CCNCC2)nn1	MPTP block 86 | MPTP counter inactive | MPTP abs DR 11 | MPTP counter DR 76
Fc1ccc(NC(=S)N2CCn3cccc3C2c2cccnc2)cc1 (stereo not given)	none
CCN1/C(=C\c2ccc3cc(C)ccc3[n+]2CC)Sc2cc(C)c(C)cc21	MPTP block 85, Calb FLC 104 (no result: CSC inhib, Mdm2 MdmX PPI, Beta apoptosis) | MPTP counter 85
Cc1csc(N=Nc2ccc(N(C)C)cc2)[n+]1[O-]	MPTP block 67.7 (no result: CSC inhib, Calb FLC, Mdm2 MdmX PPI, Beta apoptosis) | MPTP counter inactive | MPTP abs DR inactive | MPTP counter DR inactive
Cc1ccccc1NC(=S)NC(NC(=O)COc1ccccc1)C(Cl)(Cl)Cl (stereo not given)	MPTP block 80.1 | MPTP counter 82.9
O=C(Nc1ccc2c(c1)OCCO2)C1c2ccccc2OCC(=O)N1CCc1c[nH]c2ccccc12 (stereo not given)	none (no result: CSC inhib, Calb FLC, Mdm2 MdmX PPI, Beta apoptosis)
Cc1cc(C(=O)c2cnc(/N=C/N(C)C)s2)c(F)cc1Cl	none
O=C(Nc1cccc(C(F)(F)F)c1)c1cc(-c2ccc(F)cc2)on1	MPTP block 67 (no result: CSC inhib) | MPTP counter inactive | MPTP abs DR inactive | MPTP counter DR inactive
Cc1nn(Cc2ccccc2)c(C)c1NC(=O)Cn1nc([N+](=O)[O-])c(Cl)c1C	none
COc1ccccc1CCNC(=O)Nc1cccc([N+](=O)[O-])c1	MPTP block 68 | MPTP counter 77

Screening data deposited in PubChem BioAssay by several laboratories.
